Reference: PubChem BioAssay (EPA / NIEHS)
The source made the active and inactive calls. Rule for the calls: active = hit-call score of the fitted dose curve at least 0.9, where 1 is the maximum; inactive = score below 0.9.

Tests used:
Settings in all cases: mRNA level, 48 h; actives raise or lower the signal
[1] = read-out: cysteine-aspartic acid protease (CASP8), CASP8 (gene 841); assay: LTEA_HepaRG_CASP8: Life Technologies and Expression Analysis (LTEA) Assay for cysteine-aspartic acid protease (CASP8) using HepaRG (AID 2283480)
Outline: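 Concentration-response in duplicate up to 100 uM (half-log steps, 0.5% DMSO) on differentiated HepaRG cultures for 48 h. Expression change of CASP8 mRNA is determined by TaqMan qRT-PCR with housekeeping-gene normalization.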

[2] = read-out: Cytochrome P450 (CYP2B6), CYP2B6 (gene 1555); assay: LTEA_HepaRG_CYP2B6: Life Technologies and Expression Analysis (LTEA) Assay for Cytochrome P450 (CYP2B6) using HepaRG (AID 2283481)
Outline: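 Read-out is CYP2B6 mRNA by TaqMan qRT-PCR, normalized to three housekeeping genes and fitted bidirectionally against 0.5% DMSO baseline. Human HepaRG cells received test chemicals for 48 h, top concentration 100 uM, half-log dilutions.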

[3] = read-out: Cytochrome P450 2C19 (Homo sapiens) (UniProt P33261); assay: LTEA_HepaRG_CYP2C19: Life Technologies and Expression Analysis (LTEA) Assay for CYP2C19 using HepaRG (AID 2283482)
Outline: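 HepaRG, 48 h chemical exposure, 8-pt half-log series from 100 uM in 0.5% DMSO, duplicates. Readout: CYP2C19 mRNA by TaqMan qRT-PCR, housekeeping-normalized. Bidirectional fit vs DMSO baseline; phenobarbital 1mM as induction control.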

CYP2C8 (gene 1558) = assay: LTEA_HepaRG_CYP2C8: Life Technologies and Expression Analysis (LTEA) Assay for CYP2C8 using HepaRG (AID 2283483)
Outline: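 This is a transcriptional endpoint in HepaRG cultures: 48 h exposure, highest concentration 100 uM. CYP2C8 mRNA is quantified by TaqMan qRT-PCR.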

CYP2C9 (gene 1559) = assay: LTEA_HepaRG_CYP2C9: Life Technologies and Expression Analysis (LTEA) Assay for CYP2C9 using HepaRG (AID 2283484)
Outline: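 Eight-point concentration-response (highest 100 uM, half-log dilutions) in HepaRG cells for 48 h; CYP2C9 expression by qRT-PCR normalized to ACTB, GAPDH, POLR2A. Bidirectional fit, DMSO baseline.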

CYP2E1 (gene 1571) = assay: LTEA_HepaRG_CYP2E1: Life Technologies and Expression Analysis (LTEA) Assay for CYP2E1 using HepaRG (AID 2283485)
Outline: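 CYP2E1 transcript measured by Fluidigm qRT-PCR against three housekeeping genes in human HepaRG cells treated 48 h (top 100 uM, half-log steps, 0.5% DMSO vehicle). Gain or loss fitted relative to DMSO baseline.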

CYP4A11 (gene 1579) = assay: LTEA_HepaRG_CYP4A11: Life Technologies and Expression Analysis (LTEA) Assay for CYP4A11 using HepaRG (AID 2283486)
Outline: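 CYP4A11 transcript levels were quantified by TaqMan qRT-PCR after HepaRG human liver cells were treated for 48 hours with test chemicals (top 100 uM, half-log dilutions, 0.5% DMSO). Gain or loss of signal was fitted relative to DMSO.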

[4] = read-out: Cytochrome P450 3A4 (Homo sapiens) (UniProt P08684); assay: LTEA_HepaRG_CYP3A4: Life Technologies and Expression Analysis (LTEA) Assay for CYP3A4 using HepaRG (AID 2283487)
Outline: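 Differentiated HepaRG cells, plated 48 h, then dosed 48 h in serum-free induction medium with 0.5% DMSO, 8 half-log concentrations up to 100 uM, duplicate. CYP3A4 mRNA by qRT-PCR, normalized to ACTB/GAPDH/POLR2A; bidirectional fit versus DMSO.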

[5] = read-out: DNA damage-inducible transcript 3 (DDIT3), DDIT3 (gene 1649); assay: LTEA_HepaRG_DDIT3: Life Technologies and Expression Analysis (LTEA) Assay for DNA damage-inducible transcript 3 (DDIT3) using HepaRG (AID 2283488)
Outline: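 DDIT3 transcript was quantified by qRT-PCR with ACTB/GAPDH/POLR2A normalization after 48 h chemical treatment of differentiated HepaRG cells in 0.5% DMSO. Dosing was eight-point, half-log, top 100 uM, duplicate wells. Curves fitted bidirectionally versus DMSO.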

[6] = read-out: Pro-epidermal growth factor (Homo sapiens) (UniProt P01133); assay: LTEA_HepaRG_EGF: Life Technologies and Expression Analysis (LTEA) Assay for Epidermal growth factor (EGF) using HepaRG (AID 2283489)
Outline: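 qRT-PCR readout of EGF transcript after 48 h chemical exposure of HepaRG cells; eight concentrations from 100 uM down in half-log steps, duplicate wells, 0.5% DMSO vehicle. Bidirectional curve fitting against DMSO baseline.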

[7] = read-out: Early growth response protein 1 (EGR1) transcription factor, EGR1 (gene 1958); assay: LTEA_HepaRG_EGR1: Life Technologies and Expression Analysis (LTEA) Assay for Early growth response protein 1 (EGR1) transcription factor using HepaRG (AID 2283490)
Outline: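 EGR1 expression change in human HepaRG after 48 h chemical exposure, assessed by housekeeping-normalized qRT-PCR; concentration-response up to 100 uM, fitted in both directions against DMSO controls.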

[8] = read-out: Ezrin (EZR), EZR (gene 7430); assay: LTEA_HepaRG_EZR: Life Technologies and Expression Analysis (LTEA) Assay for Ezrin (EZR) using HepaRG (AID 2283491)
Outline: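 EZR transcript levels came from Fluidigm qRT-PCR and were normalized to three housekeeping genes after 48 h chemical exposure of HepaRG cells. Dosing used an 8-point half-log series with a 100 uM top concentration in 0.5% DMSO, tested in duplicate; both directions were fitted versus vehicle.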

[9] = read-out: Cytochrome P450 3A7 (Homo sapiens) (UniProt P24462); assay: LTEA_HepaRG_CYP3A7: Life Technologies and Expression Analysis (LTEA) Assay for CYP3A7 using HepaRG (AID 2283492)
Outline: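 CYP3A7 transcript levels were read by TaqMan qRT-PCR on Fluidigm arrays after 48 h chemical exposure of human HepaRG cells, with housekeeping-gene normalisation. Eight half-log concentrations up to 100 uM in 0.5% DMSO were tested in duplicate.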

CYP3A5 (gene 1577) = assay: LTEA_HepaRG_CYP3A5: Life Technologies and Expression Analysis (LTEA) Assay for CYP3A5 using HepaRG (AID 2283493)
Outline: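 mRNA levels were quantified by qRT-PCR on Fluidigm arrays and normalized to three housekeeping genes. Differentiated HepaRG cells received 48 h exposure (top 100 uM, half-log steps, 0.5% DMSO vehicle, duplicate); bidirectional fitting versus DMSO.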

[10] = read-out: Fatty Acid-Binding Protein 1 (FABP1), FABP1 (gene 2168); assay: LTEA_HepaRG_FABP1: Life Technologies and Expression Analysis (LTEA) Assay for Fatty Acid-Binding Protein 1 (FABP1) using HepaRG (AID 2283494)
Outline: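 Values reflect bidirectional concentration-response fitting of FABP1 mRNA change against 0.5% DMSO controls. Human HepaRG cultures received eight half-log doses (top 100 uM) for 48 h; expression quantified by TaqMan qRT-PCR with housekeeping-gene normalization.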

[11] = read-out: Cytochrome P450 4A22 (Homo sapiens) (UniProt Q5TCH4); assay: LTEA_HepaRG_CYP4A22: Life Technologies and Expression Analysis (LTEA) Assay for Cytochrome P450 4A22 (CYP4A22) using HepaRG (AID 2283495)
Outline: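 HepaRG, 48 h post-plating -> serum-free induction medium; dosed 48 h, duplicate, 8 conc. (100 uM top, half-log), 0.5% DMSO. Readout: CYP4A22 mRNA by qRT-PCR, ACTB/GAPDH/POLR2A normalization; gain/loss fit relative to DMSO.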

[12] = read-out: Cytochrome P450 7A1 (Homo sapiens) (UniProt P22680); assay: LTEA_HepaRG_CYP7A1: Life Technologies and Expression Analysis (LTEA) Assay for Cytochrome P450 7A1 (CYP7A1) using HepaRG (AID 2283496)
Outline: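 HepaRG, 48 h exposure, 8-pt half-log series from 100 uM, 0.5% DMSO vehicle, duplicates. Readout: TaqMan qRT-PCR mRNA vs three housekeeping genes; bidirectional curve fit against DMSO baseline.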

[13] = read-out: Glutathione S-Transferase (GSTA2), GSTA2 (gene 2939); assay: LTEA_HepaRG_GSTA2: Life Technologies and Expression Analysis (LTEA) Assay for Glutathione S-Transferase (GSTA2) using HepaRG (AID 2283497)
Outline: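 Oxidative-stress marker GSTA2 is quantified by TaqMan qRT-PCR in HepaRG cultures treated 48 h across an eight-point range to 100 uM. Expression is normalized to endogenous controls and compared with 0.5% DMSO vehicle.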

[14] = read-out: Glutamate-cysteine ligase catalytic (GCLC), GCLC (gene 2729); assay: LTEA_HepaRG_GCLC: Life Technologies and Expression Analysis (LTEA) Assay for Glutamate-cysteine ligase catalytic (GCLC) using HepaRG (AID 2283498)
Outline: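 Oxidative-stress marker GCLC is measured as mRNA change in human HepaRG liver cells after 48 h chemical treatment in 0.5% DMSO, eight concentrations from 100 uM. Activity is fitted bidirectionally against vehicle.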

[15] = read-out: growth arrest and DNA damage 45 (GADD45G), GADD45G (gene 10912); assay: LTEA_HepaRG_GADD45G: Life Technologies and Expression Analysis (LTEA) Assay for growth arrest and DNA damage 45 (GADD45G) using HepaRG (AID 2283499)
Outline: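 HepaRG, 48 h exposure, top 100 uM, half-log 8-point series, 0.5% DMSO vehicle, duplicates. Readout: GADD45G transcript by qRT-PCR (Fluidigm array), housekeeping-normalised (ACTB/GAPDH/POLR2A). Bidirectional curve fit vs DMSO baseline.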

Measured: outcome

Chain of Cytochrome P450 3A7 (Homo sapiens) (P24462 whole entry, looked up): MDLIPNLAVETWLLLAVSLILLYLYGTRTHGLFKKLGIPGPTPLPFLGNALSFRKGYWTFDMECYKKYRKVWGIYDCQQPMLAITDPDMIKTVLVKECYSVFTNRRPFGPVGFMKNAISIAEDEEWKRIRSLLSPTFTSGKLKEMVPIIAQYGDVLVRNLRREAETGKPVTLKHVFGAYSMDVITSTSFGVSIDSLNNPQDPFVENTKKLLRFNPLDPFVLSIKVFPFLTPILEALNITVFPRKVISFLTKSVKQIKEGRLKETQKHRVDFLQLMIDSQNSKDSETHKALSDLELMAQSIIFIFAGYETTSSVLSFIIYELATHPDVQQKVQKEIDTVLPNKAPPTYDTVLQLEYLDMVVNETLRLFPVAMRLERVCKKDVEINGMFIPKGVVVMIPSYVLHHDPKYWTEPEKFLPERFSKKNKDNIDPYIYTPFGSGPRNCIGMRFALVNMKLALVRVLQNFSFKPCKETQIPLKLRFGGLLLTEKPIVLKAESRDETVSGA
Chain of Cytochrome P450 3A4 (Homo sapiens) (P08684 whole entry, looked up): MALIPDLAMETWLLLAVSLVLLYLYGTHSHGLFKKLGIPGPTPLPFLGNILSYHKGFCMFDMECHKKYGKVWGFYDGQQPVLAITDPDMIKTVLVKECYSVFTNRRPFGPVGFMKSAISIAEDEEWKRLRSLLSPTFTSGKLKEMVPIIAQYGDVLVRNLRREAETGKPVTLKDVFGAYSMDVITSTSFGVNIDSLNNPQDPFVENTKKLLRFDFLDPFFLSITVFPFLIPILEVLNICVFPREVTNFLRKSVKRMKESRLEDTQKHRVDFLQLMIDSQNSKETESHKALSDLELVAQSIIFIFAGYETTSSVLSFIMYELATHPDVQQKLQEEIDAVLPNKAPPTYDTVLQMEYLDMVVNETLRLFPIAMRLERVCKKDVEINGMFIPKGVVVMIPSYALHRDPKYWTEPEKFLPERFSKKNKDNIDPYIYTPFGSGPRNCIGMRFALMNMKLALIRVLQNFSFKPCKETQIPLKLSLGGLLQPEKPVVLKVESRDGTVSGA
Chain of Cytochrome P450 2C19 (Homo sapiens) (P33261 whole entry, looked up): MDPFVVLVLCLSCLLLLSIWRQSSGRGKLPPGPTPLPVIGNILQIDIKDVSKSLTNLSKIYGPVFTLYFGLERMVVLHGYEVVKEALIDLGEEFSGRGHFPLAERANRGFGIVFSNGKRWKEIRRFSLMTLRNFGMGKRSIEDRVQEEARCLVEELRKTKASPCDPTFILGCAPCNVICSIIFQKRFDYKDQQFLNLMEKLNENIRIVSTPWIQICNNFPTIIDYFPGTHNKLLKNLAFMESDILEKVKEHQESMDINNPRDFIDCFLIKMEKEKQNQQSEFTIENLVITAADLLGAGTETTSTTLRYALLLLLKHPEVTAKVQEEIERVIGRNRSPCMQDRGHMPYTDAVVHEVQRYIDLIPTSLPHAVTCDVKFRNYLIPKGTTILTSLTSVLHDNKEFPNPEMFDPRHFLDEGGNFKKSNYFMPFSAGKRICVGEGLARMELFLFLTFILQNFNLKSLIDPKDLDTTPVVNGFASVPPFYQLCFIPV

CCC(C)=NO
inactive: all assays above
